# Assay outcomes (PubChem BioAssay)
# USP28 inh: inhibitors of human USP28 deubiquitinase. inhibition, % at 25 µM. purified USP28, Ub-rhodamine cleavage fluorescence, 30 min. AID 1645857. Q96RU2. 3% of 47,000 active
# OTUD3 block: inhibitors of human OTUD3 deubiquitinase; purified OTUD3, Ub-rhodamine fluorescence, 2 h; Q5T2D3; 0.7% of 47,000 active; inhibition, % at 25 µM
# Target sequence (Q5T2D3 whole entry, looked up): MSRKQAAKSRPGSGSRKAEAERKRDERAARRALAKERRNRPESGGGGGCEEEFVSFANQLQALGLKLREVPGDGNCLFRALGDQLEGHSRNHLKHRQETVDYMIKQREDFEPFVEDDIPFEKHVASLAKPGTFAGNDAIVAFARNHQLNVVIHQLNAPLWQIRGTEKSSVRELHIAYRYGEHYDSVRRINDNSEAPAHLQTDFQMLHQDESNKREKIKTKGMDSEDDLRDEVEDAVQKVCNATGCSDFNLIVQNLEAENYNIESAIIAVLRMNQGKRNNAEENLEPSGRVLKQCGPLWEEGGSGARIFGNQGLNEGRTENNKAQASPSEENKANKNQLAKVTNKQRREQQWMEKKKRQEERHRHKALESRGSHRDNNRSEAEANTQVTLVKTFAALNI
# USP17 block: human USP17-like deubiquitinase inhibition. purified USP17, Ub-rhodamine cleavage fluorescence, 3 h. inhibition, % at 50 µM. A8MUK1. 6.5% of 47,000 active. AID 1645855
# USP30 inh: inhibitors of human USP30 deubiquitinase; purified USP30, Ub-rhodamine cleavage fluorescence; 5.3% of 47,000 active; Q70CQ3; inhibition, % at 25 µM
# An asterisk follows results filed as active; . = no result given. Only some compounds are listed: those with a hit (about 12% of all), similar ones and a draw of the others. No stated cut-off is given here; in the data, active means inhibition above about 30%; inactive means the rest.
SMILES,USP28 inh,OTUD3 block,USP17 block,USP30 inh
Cc1ccc(Sc2ccccc2NC(=O)c2ccccc2Cl)cc1,10,11,0,14
COc1ccccc1OC(C)C(=O)Nc1ccc2c(c1)NC(=O)CO2 (centres undefined),-3,-10,-18,3
Cc1nc(NC2CC2)sc1C(=O)NC1CCCC1,-5,7,1,-49
O=C(NC1CCCCC1)C(c1ccc(F)cc1)N(Cc1ccccc1)C(=O)CN1C(=O)c2ccccc2S1(=O)=O (centres undefined),15,9,7,45*
Cc1cc(C)c2c(=O)n(CC(=O)Nc3ccccc3F)c(=O)n(C)c2n1,-33,-22,-14,-90
Cc1ccc(C)c(NC(=O)c2ccc(CNC(=O)c3ccccc3)o2)c1,-7,-7,-8,0
Cn1cccc1CN1CCC2(CCCN(C(=O)c3cnccn3)C2)C1 (centres undefined),0,-5,-23,-25
CC(O)[C@H](NC(=O)C1(c2ccccc2)CCN(C(=O)[C@@H]2CCCN2C(=O)OC(C)(C)C)CC1)C(=O)O (some centres undefined),-1,-2,8,3
Cc1ccccc1NC(=O)CC1C(=O)N(C2CCCC2)c2nc3ccccc3n21 (centres undefined),13,16,16,30*
CN(C)c1cc(C(=O)Nc2cccnc2)nc2ccnn12,-11,-5,-5,-16
COc1cccc(-c2cn3c(-c4ccccc4)c(-c4ccccc4)nc3n2-c2ccccc2)c1,-9,-4,22,-7
C[C@@H](C(=O)NCc1ccc(F)cc1)N1C(=O)N2CCc3c([nH]c4ccccc34)[C@@]2(C)C1=O,36*,-6,59*,46*
Cc1ccc(COc2cc(C(=O)NCc3ccccc3C)c3ccccc3n2)cc1,16,24,20,43*
CCNS(=O)(=O)c1ccc(-c2ccc(-n3cnnn3)cc2)cc1,8,0,20,25
O=C(Nc1cc(F)c2nc(N3CCOCC3)ccc2c1)C1CCCCC1,-8,-4,22,-38
Cc1cc(OCC(=O)Nc2c(C)cccc2C)nc(N2CCCCCC2)n1,5,8,30*,9
O=S(=O)(Nc1ccc(N2CCCCC2)cc1)c1ccccc1F,-20,-24,34*,-68
O=C(Nc1cc(F)ccc1F)c1ccc2c(c1)ncn2CCN1CCCC1,0,-6,-1,-30
Cn1c(=O)[nH]c(=O)c2c1nc1n(CCc3ccccc3)c(-c3ccccc3)cn21,5,0,54*,50*
Cc1cc2nc(N3CCN(S(=O)(=O)c4ccccc4C(F)(F)F)CC3)c3ccccc3n2n1,-8,0,-31,-7
Cc1ccc(/C=C/C(=O)Nc2ccc3c(c2)OCCO3)cc1,80*,-8,-8,-13
COc1cc(O)c2c(O)c3c(cc2c1)CC(C)OC3=O (centres undefined),64*,53*,75*,-56
CCN(CC)C(=O)CSc1nc2ccc(C)cc2cc1C#N,11,9,26,11
Cc1ccc(C(=O)N2CCC3(CC2)COCCN(Cc2cccnc2)C3)cc1,-1,0,-9,9
Cc1c(OCC(=O)Nc2nc3ccccc3[nH]2)ccc2c3c(c(=O)oc12)CCC3,8,0,37*,52*
SMILES,USP28 inh,OTUD3 block,USP17 block,USP30 inh
N#Cc1c(C(F)(F)F)cc(-c2ccccc2)nc1N1CCOCC1,-5,0,30*,0
O=[N+]([O-])c1ccc(Cc2nnc(-c3ccccc3Cl)o2)cc1,48*,4,35*,1
COc1cccc(C(=O)Nc2ccccc2-c2nc(-c3ccncc3)no2)c1,13,18,24,39*
COc1ccc(OC)c(CCNCc2c(C(=O)O)n(C)c3cc(OC)ccc23)c1,-12,-3,-11,-32
O=c1c(-c2nc(C3CC3)no2)cccn1Cc1c(F)cccc1Cl,85*,2,4,23
CCCCOc1cccc(C(=O)Nc2nc3ccc(S(C)(=O)=O)cc3s2)c1,12,18,26,36*
CC(c1ccccc1)n1cnc2c(cnn2C(C)(C)C)c1=O (centres undefined),-3,-8,-4,-6
Nc1nonc1C(=O)NCCNCc1cccc(OCc2ccc(Cl)cc2)c1,56*,-3,9,17
CSc1ccc(/C=C/c2nc(-c3ccccc3O)n[nH]2)cc1,29,14,46*,9
COCCCNC(=O)c1ccc(Cn2c(=O)c3ccccc3n(CC(=O)Nc3ccc(OC)cc3)c2=O)cc1,5,0,67*,6
O=C(Cc1cccc(Cl)c1)Nc1cc(-c2ccccn2)no1,0,-13,-9,-16
COc1ccc(-c2ccnc(N[C@H]3CO[C@H]4[C@@H]3OC[C@@H]4NC(=O)CCCC(=O)O)n2)cc1,8,14,2,-1
O=C(NCCc1c[nH]c2ccccc12)c1cc2sccc2n1Cc1ccccc1,0,-1,44*,-21
C[C@H]1C(=O)N(C)[C@@H]2CCN(C(=O)Nc3ccc4ccccc4c3)[C@@H]2C(=O)N1C,0,2,6,5
CN1CC(=O)N(c2ccccc2)CC12CCN(C(=O)c1cnccn1)C2 (centres undefined),-15,-5,-11,-21
Cc1ccc(NC(=O)Cn2c(=O)n(CCCCC(=O)NCc3ccco3)c(=O)c3ccccc32)cc1C,-13,-8,5,0
O=S(=O)(Nc1cccc(-c2nnc(-c3ccccc3)o2)c1)c1ccccc1,-7,-3,13,-1
Cc1ccc(S(=O)(=O)N2CCCCC2)cc1NC(=O)CN1C(=O)CN(C)C1=O,-12,-4,-3,-13
O=C(NCc1ccc2c(c1)OCO2)c1nnc(C(=O)Nc2ccc(F)cc2)s1,9,6,6,0
COc1ccc(Cn2nnc(C(=O)NC3CCCCC3)c2-n2cccc2)cc1,42*,22,48*,11
O=C(Cn1c(=O)n(CCCC(=O)NC2CCCC2)c(=O)c2cc(Cl)ccc21)Nc1cccc(F)c1,-1,-2,3,37*
Cc1cc(N2CCN(c3ncccn3)CC2)nc2ccc(NC(=O)c3ccncc3)cc12,-2,-3,71*,-3
Cc1cccc(N2CCN(C(=O)Cn3cc(-c4ccccc4)oc3=O)CC2)c1,-14,-14,-13,-24
COc1ccc(C(=O)CSc2nnc(-c3cc4cccc(OC)c4o3)n2C)cc1OC,0,-4,18,53*
O=C(c1ccc(S(=O)(=O)N2CCCCC2)cc1)c1nnc(-c2ccc(Cl)cc2)o1,11,14,0,30*
